# MITF TRPM1 HTS: increases MITF-driven TRPM1 promoter luciferase signal; SK-MEL-5 TRPM1-promoter luciferase, 24 h; % of positive control, neutral wells = 0; activation, % at 12.5 µM; 300,000 tested, 0.75% active;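 active = mean activation of at least 80% with every replicate also reaching 80%; inconclusive = mean reaches 80% but some replicate falls short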;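 also: 0% = neutral control wells and 100% = parthenolide positive control wells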
# Wnt act: Wnt/beta-catenin pathway activation; AID 743398; 300,000 tested, 1.2% active; activation, % at 9.35 µM; Wnt/beta-catenin reporter cell assay, activator, plate reader; in the data active = activation above about 30%, passing the limit was not always enough; inconclusive = no clear call, values can overlap the other calls;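 also: 0% = neutral control wells and 100% = positive control wells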
# EBV LMP1 NFkB: Epstein-Barr LMP1 NF-kappaB reporter inhibition. LMP1-induced NF-kappaB luciferase reporter cells, luminescence. inhibition, % at 12.5 µM. 350,000 tested, 0.69% active; in the data active = inhibition above about 41%; inconclusive = no clear call, values can overlap the other calls;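 also: 0% = neutral control wells and 100% = reference inhibitor control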
# MITF TRPM1 inh: reduces MITF-dependent TRPM1 promoter luciferase signal. SK-MEL-5 TRPM1 promoter luciferase, 24 h. inhibition, % at 12.5 µM. 330,000 tested, 0.83% active. AID 488899;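 active = mean inhibition across replicates of 60% or more, whatever share of single replicates reaches that level; inconclusive = some that reach 60%, reason not given; inactive = mean inhibition across replicates below 60%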
# C2C12 statin: suppression of simvastatin myotoxicity; C2C12 myotubes + simvastatin, ATP luminescence, 48 h; scaled: DMSO 0, geranylgeraniol control 100; 330,000 tested, 0.78% active; rescue of ATP level, % at 7.49 µM;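 active = mean ATP rescue above about 67%, or every replicate alone reaching that limit, limit read from the data, passing the limit was not always enough; inconclusive = no clear call, values can overlap the other calls; inactive = mean under the limit and some replicate under it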;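 also: myotubes were challenged with 10 µM simvastatin during compound exposure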
# esBAF inh: blocks esBAF chromatin remodeling in mouse ES cells; 350,000 tested, 2% active; Bmi1-luciferase knock-in reporter, 24 h; 100% = twice the neutral-well signal; AID 602393; reporter increase, % at 12.5 µM; in the data active = activation above about 40%; inconclusive = no clear call, values can overlap the other calls;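 also: 0% = median of the plate's neutral control wells and 100% = double that signal; a rise in the Bmi1 reporter signal indicates esBAF inhibition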
# An asterisk follows results filed as active; ? = inconclusive; nt = no result shown. In the library only some 4% were active in any assay of this set; here they are far more common.
SMILES,MITF TRPM1 HTS,Wnt act,EBV LMP1 NFkB,MITF TRPM1 inh,C2C12 statin,esBAF inh
CCOc1ccccc1-c1nc(-c2cccc(Br)c2)no1,19,5,-19,-19,nt,nt
CCOC(=O)N=Nc1c2ccccc2c2nc3no[nH]c3nc12,-103,-1,86*,103*,nt,nt
Cn1c(=O)c(=O)n(C)c2cc([N+](=O)[O-])c([N+](=O)[O-])cc21,-1,2,-2,-1,nt,nt
CN1C(=O)c2ccc(N(C)C)cc2C1=O,nt,0,-11,-14,109*,4
O=c1[nH]c(NC2CCN(S(=O)(=O)c3ccccc3C(F)(F)F)CC2)nc2c1CCCC2,-71,1,53*,71*,10,5
C[C@H](CO)N1C[C@H](C)[C@H](CN(C)Cc2ccccc2)Oc2ccc(NC(=O)Cc3cn(C)c4ccccc34)cc2CC1=O,nt,nt,nt,nt,21,6
Cc1ccc(-c2cc(C(=O)N3CCCCCC3)no2)cc1,73,?,-22,-71,-5,-5
O=C1C=C(c2cccc(Br)c2)C[C@@H](c2ccc3c(c2)OCO3)C1,-9,5,-2,13,1,9
CN1CCN(c2ccc(NC(=O)c3cc4ccccc4o3)cc2)CC1,0,10,-10,1,-27,-37
Cc1csc2nc(CCNS(=O)(=O)c3cccs3)cn12,41,29,-24,-39,3,53*
COc1ccc(-c2cc(=O)c3c(C)cc(O)cc3o2)cc1,75,67*,0,-78,nt,nt
CCOC(=O)c1c(CN2CCNCC2)nc2ccc(Cl)cc2c1-c1ccccc1,-90,-3,-6,90*,nt,nt
Cc1ccc(N(C)C)cc1,nt,-1,nt,nt,nt,nt
NS(=O)(=O)c1ccc(CNC(=S)Nc2ccc(Cl)c(Cl)c2)cc1,-11,3,1,10,-5,-8
COCC(=O)Nc1ccc2c(c1)OC[C@@H](C)N(C(=O)c1ccccc1F)C[C@@H](C)[C@H](OC)CN(C)C2=O,nt,nt,nt,nt,14,9
CCc1ccc(N=c2c([N+](=O)[O-])nn(-c3ccc4c(c3)OCCO4)n2O)cc1,-6,-5,13,5,nt,nt
Cc1ccc(CCNC(=O)c2ccc(NC3=NC4CS(=O)(=O)CC4S3)cc2)cc1 (stereo not given),-4,-2,-5,1,-4,0
Clc1ccccc1-c1csc(Nc2cccnc2)n1,31,13,-9,-32,-9,63*
O=C(Nc1ccon1)c1sc2cc(F)ccc2c1Cl,nt,nt,-32,-26,-9,71*
CCOc1ccc(Cc2nc(-c3nonc3N)no2)cc1OCC,1,nt,7,-3,nt,nt
CCCCC(=O)N1CCN(c2nc3ccc(Cl)cc3s2)CC1,57,16,-2,-52,46,50*
O=C1N=C(c2ccccc2)S/C1=C\c1cccs1,30,7,-7,-42,nt,nt
Cc1ccc(CNC(=O)C2CC(c3cccc([N+](=O)[O-])c3)=NO2)o1 (stereo not given),56,26,-36,-54,7,45*
O=C(O)c1cncc(C#CCC2CCCCC2)c1,47,-2,-33,-50,-13,61*
O=C(NCC[C@H]1CC[C@H](NS(=O)(=O)c2cccc(F)c2)[C@H](CO)O1)C1CCOCC1,nt,nt,nt,nt,-1,-3
SMILES,MITF TRPM1 HTS,Wnt act,EBV LMP1 NFkB,MITF TRPM1 inh,C2C12 statin,esBAF inh
CCC(=O)NCCc1nc2cc(NC(=O)c3ccc(F)cc3)ccc2n1C,93*,29,-26,-86,4,39
COC(=O)COc1ccc(S(=O)(=O)Nc2ccccc2SC)cc1,5,-5,6,-3,127*,0
O=C(O)c1cc2cc(Cl)ccc2[nH]1,-12,-2,2,15,-5,4
CC(=O)Nc1ccc(CN2C(=O)C(CCc3ccccc3)ON=C2c2cnccn2)cc1 (stereo not given),nt,7,nt,nt,-20,47*
Cc1cc(C)nc(OC(C(=O)O)C(OCCc2ccccc2)(c2ccc(F)cc2)c2ccc(F)cc2)n1 (stereo not given),nt,18,4,8,30,12
COc1ccc(C(=O)CNc2cccc(F)c2)cc1,72,19,-8,-68,17,63*
O=[N+]([O-])c1cccnc1Oc1ccc(OCc2ccccc2)cc1,65,9,-8,-66,-14,?
O=C1c2ccccc2S(=O)(=O)c2cc(C(=O)N3CCN(c4ncccn4)CC3)ccc21,-3,2,0,3,4,1
CN(Cc1cc(-c2ccccc2)on1)C(=O)c1cc(COc2c(F)cccc2F)on1,50,1,-19,-53,-42,54*
Cc1ccc2nc3cc([N+](=O)[O-])cc([N+](=O)[O-])c3cc2c1,-62,-1,-70,63*,nt,nt
Cn1c2ccccc2c2nnc(NN)nc21,-23,-1,-3,21,-11,5
O=[N+]([O-])c1ccc(Nc2nccc(Cl)n2)cc1,nt,55*,nt,nt,nt,nt
O=C(Nc1nc(-c2ccccc2)ns1)c1cccs1,43,20,-14,-49,6,44*
CS(=O)(=O)N1N=C(c2ccc(Br)cc2)CC1c1cccs1 (stereo not given),21,nt,-32,-23,13,77*
CCOc1ccc(CCNC(=O)CCn2ccc3cc(S(=O)(=O)N4CCCC4)ccc32)cc1,-14,-2,72*,16,1,2
CC1=C(CC(=O)c2ccc(Cl)cc2)C(=O)c2ccccc2C1=O,-20,nt,-23,27,-57,25
O=C(Cc1cccc2ccccc12)Nc1ccc(-c2cc3ccccc3oc2=O)cc1,-49,nt,55*,49,-14,1
CCCOc1ccc2cc(-c3ccccn3)c(=O)oc2c1,-49,-13,61*,51,-57,-75
CCn1nnc(NC(=O)c2cc3ccccc3o2)n1,64,nt,-2,-61,-31,16
Cc1cc(C)c2c(N)c(C(=O)N/N=C/c3cccs3)sc2n1,nt,45*,nt,nt,nt,nt
O=[N+]([O-])c1cc(S(=O)(=O)C(F)(F)F)ccc1Sc1nc2ccccc2[nH]1,-95,nt,2,96*,nt,nt
Cc1cccc(NC(=S)NC(=O)c2ccc(-c3ccccc3)cc2)n1,32,20,-13,-28,-55,28
O=C(Nc1ccccc1F)Nc1ccc([N+](=O)[O-])cc1Cl,67,43*,2,-62,nt,nt
O=C(O)c1cc(-c2ccc(-c3c(-c4ccc5c(c4)OCO5)noc3-c3ccsc3)cc2)nc2ccccc12,97*,22,-4,-97,5,68*
CCOC(=O)c1c(NC(=O)C2C3CCC(O3)C2C(=O)O)sc(C)c1-c1ccc(F)cc1 (stereo not given),0,nt,80*,3,nt,nt
CC(=O)Oc1ccccc1/C=C/c1ccc2ccccc2[n+]1C,75,4,2,-70,-2,65*
CC1CCCN(c2ccc(C(=O)NCc3ccccc3)cn2)C1 (stereo not given),32,4,-41,-24,-18,34
COc1ccc(Cc2nc3ccc(C(=O)N4CCOCC4)cc3o2)cc1,95*,20,-24,-91,-4,78*
COc1cc(=O)n2c(n1)SCCC2,-8,nt,2,9,11,1

# High-throughput results: PubChem, Broad Institute
